The source made the active and inactive calls. Calls come from the whole dose curve; as a rule, active = well fitted curve in the direction sought with a large enough effect; inactive = flat fitted curve, though single readings scatter.

This test is described as follows: Quantitative high throughput screen for delayed death inhibitors of the malarial parasite plastid: Hit Validation with 3D7 at 96 hr using Flow Cytometry. The settings on record: P. falciparum 3D7 in erythrocytes, SYBR/MitoTracker flow cytometry. An excerpt: The goal of this screen is to discover new antimalarial compounds that act by inhibiting the development of the apicoplast organelle in the malarial parasite Plasmodium falciparum. Some antibiotics, such as azithromycin and tetracycline, are known to interfere with the apicoplast translational machinery, and have a potent antimalarial effect. […] We developed a cell-based quantitative high throughput screen that leverages this "delayed death" phenotype to enrich for compounds that target the apicoplast. To detect small molecules that cause the delayed death phenotype, erythrocytes infected with firefly luciferase-expressing parasites were incubated with compounds for either one or two generations, corresponding to 48 and 96 hours, respectively. Growth inhibition was detected by a decrease in luciferase activity. Compounds that inhibited parasite growth in the second generation at least five-fold more potently than in the first generation were defined as delayed death inducing. These compounds were selected for confirmatory screening using a flow cytometry based assay. This hit validation assay used the 3D7 cell line and measured at 96 hours. NIH Molecular Libraries Probe Production Network [MLPCN] NIH Chemical Genomics Center [NCGC] MLPCN Grant: R21 NS059500 Assay Provider: David Fidock and Eric Ekland, Columbia University
Test compounds were diluted in 20 microliters of complete media (RPMI 1640 with 0.5% w/v Albumax (GIBCO), 24 mM sodium bicarbonate (Sigma) and 10 ug/mL gentamycin (Gibco)) in clear 384-well plates (Greiner). All liquid handling was conducted using a Bio Tek Precision 2000 pipetting system. Twenty microliters of infected erythrocytes, 0.2% parasitemia (for 48 hour time points) or 0.1% parasitemia (for 96 hour time points) were added to the compound dilutions (1% hematocrit, final concentration; 40 microliters, total culture volume). The assay plates were incubated for 48 hours, or 96 hours, at 37 masculine C in a humidified chamber (Billups- Rothenberg, Del Mar, CA, USA), gassed with 5%CO2/5%O2/ 90%N2. After two generations (96hours), 5 microliters of culture were harvested and transferred to a second 384 well plate for fluorescent staining. Samples were stained with 30 microliters of 2 x SYBR Green I (Invitrogen) and 150nM MitoTracker Deep Red (Invitrogen) diluted in 0.9% NaCl, 0.2% dextrose (Baxter) supplemented with 2.5% Fetal Calf Serum (Gibco) (saline/FCS). Mature erythrocytes lack nuclei and mitochondria, therefore only parasitized erythrocytes retain the SYBR Green I and MitoTracker Deep Red. After 30 minutes at 37 masculine C, the stained cells were diluted in an additional 60 microliters of saline/FCS. The samples were harvested directly from the 384 well plate using a Hypercyt High Capacity Flow Platform (Intellicyt) paired with a C6 Flow Cytometer (Accuri). The flow cytometry files were analyzed using FlowJo software (FlowJo).
Take `CN(C)S(=O)(=O)c1cc(NC(=O)C2=COCCO2)ccc1Cl`: the Potency is 15.9 µM (active). Turning to `CCOc1ccc(C(=O)Nc2ccc(N3CCN(C)CC3)cc2)cc1`, the Potency was 16.5 µM (active).

These data come from PubChem BioAssay AID624335 (National Center for Advancing Translational Sciences (NCATS), 2012).
